According to PubChem BioAssay (EPA / NIEHS):
Calls of active or inactive are those of the source. Rule for the calls: active = hit-call score of the fitted dose curve at least 0.9, where 1 is the maximum; inconclusive = response in the unintended direction; inactive = score below 0.9.

Target: human CYP2D6, CYP2D6 (gene 1565) (UniProt P10635)
Assay: NVS_ADME_hCYP2D6: NovaScreen (NVS) CYP450-related Enzyme Activity (ADME) Assay for human CYP2D6 (AID 2283107)
Method: NVS_ADME_hCYP2D6 is a biochemical, single-readout assay that uses extracted gene-proteins from insect cells in a cell-free assay. Measurements were taken 1 hour after chemical dosing in a 96-well plate.NVS_ADME_hCYP2D6 is one of one assay component(s) measured or calculated from the NVS_ADME_hCYP2D6 assay. It is designed to make measurements of enzyme activity, a form of enzyme reporter, as detected with fluorescence intensity signals by Fluorescence technology.Data from the assay component NVS_ADME_hCYP2D6 was analyzed into 1 assay endpoint. This assay endpoint, NVS_ADME_hCYP2D6, was analyzed in the positive analysis fitting direction relative to Acetonitrile as the negative control and baseline of activity. Using a type of enzyme reporter, loss-of-signal activity can be used to understand changes in the enzymatic activity as they relate to the gene CYP2D6. Furthermore, this assay endpoint can be referred to as a primary readout, because this assay has produced multiple assay endpoints where this one serves a enzymatic activity function. To generalize the intended target to other relatable targets, this assay endpoint is annotated to the cyp intended target family, where the subfamily is xenobiotic metabolism.
Binding assays used specific radioligands (tritiated, iodinated) with non-radioactive competitive displacement ligands in agonist or antagonist protocols (as indicated) and various reference compounds and inhibitors to titrate specific binding to receptors and transporters. Most enzyme assays (CYPs, kinases, phosphatases, proteases, HDACs) used recombinant protein and specific substrates (fluorescence mostly, some colorimetric and radioactive) and inhibitors, followed by a biochemical separation of substrate and product. All assays for the biochemical HTS were initially run in duplicate at a single concentration (10 uM for CYP450 assays and 25 uM for all others). […] Each assay was run with positive and negative controls, and concurrent controls on every plate. The follow-up (secondary) screen tested active chemical-pairs in concentration series, as well as a few additional assays not tested in the primary screen, some selected negative inactives, and several cases re-run in the concentration series for confirmatory purposes.

human CYP2D6, CYP2D6 (gene 1565), sequence (P10635 whole entry, looked up): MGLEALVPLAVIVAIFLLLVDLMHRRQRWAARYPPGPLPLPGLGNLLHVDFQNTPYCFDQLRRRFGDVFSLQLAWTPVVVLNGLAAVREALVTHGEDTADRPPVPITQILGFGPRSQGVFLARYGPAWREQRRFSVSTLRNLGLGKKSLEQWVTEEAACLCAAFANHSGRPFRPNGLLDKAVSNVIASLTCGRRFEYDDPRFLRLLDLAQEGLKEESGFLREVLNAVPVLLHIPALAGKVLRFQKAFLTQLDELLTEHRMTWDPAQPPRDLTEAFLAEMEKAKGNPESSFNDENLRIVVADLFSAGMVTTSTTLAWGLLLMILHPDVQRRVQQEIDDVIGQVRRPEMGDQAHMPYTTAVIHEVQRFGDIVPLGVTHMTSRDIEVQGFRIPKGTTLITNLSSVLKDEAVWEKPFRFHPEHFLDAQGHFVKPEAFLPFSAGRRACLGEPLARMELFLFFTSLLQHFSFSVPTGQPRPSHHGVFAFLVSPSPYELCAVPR

| Compound | AC50 | outcome |
| --- | --- | --- |
| CCCCCCCCCCCC[N+](C)(C)C | 7.58 µM (active) |  |
| c1ccc(C[n+]2cccc3ccccc32)cc1 | 7.84 µM (active) |  |
| Cc1occc1C(=O)Nc1ccc(C(=O)N2CCC(F)(F)/C(=C\C(=O)N3CCC(N4CCCCC4)CC3)c3ccccc32)cc1 | 1.77 µM (active) |  |
| CCCCOC(=O)c1ccc(O)cc1 | 4.89 µM (active) |  |
| Clc1cc(Cl)c2c(c1)N=C1CCCCCN1C2 | 2.71 µM (active) |  |
| CN(C)c1ccc(C(=C2C=CC(=[N+](C)C)C=C2)c2ccc(N(C)C)cc2)cc1 | 2.86 µM (active) |  |
| O=C1c2ccccc2C(=O)N1CCc1noc(-c2ccc(CN3CCCCCC3)s2)n1 | 6.57 µM (active) |  |
| NCc1cccc(C2CCN(C(=O)c3ccc(C#Cc4ccccc4F)o3)CC2)c1 | 6.76 µM (active) |  |
| COc1cccc([C@H](O)C2CCN(CCc3ccc(F)cc3)CC2)c1OC | 5.29 µM (active) |  |
| Clc1ccccc1C(c1ccccc1)(c1ccccc1)n1ccnc1 | 3.72 µM (active) |  |
| CCCCCCCCOC(=O)c1cc(O)c(O)c(O)c1 | 10.1 µM (active) |  |
| COc1ccc2cc(S(=O)(=O)N[C@H](CC(=O)N[C@H](Cc3ccc(CN4[C@H](C)CCC[C@@H]4C)cc3)C(=O)N(C)C(C)C)c3ccc4c(c3)OCO4)ccc2c1 | 0.305 µM (active) |  |
| CN(C)C(=O)C1(N2CCCCC2)CCN(CC[C@@]2(c3ccc(Cl)c(Cl)c3)CN(C(=O)c3ccccc3)CCO2)CC1 | 4.97 µM (active) |  |
| CCN(CC)C(=O)c1cc(S(=O)(=O)Cc2ccccc2)c(N2CCC(c3ccccc3)CC2)cc1N(CC)CCN(C)C | 5.11 µM (active) |  |
| CCN(Cc1cccnc1)C(=O)c1cccc(Cl)c1[C@]1(C)C(=O)N(Cc2ccc(OC)cc2OC)c2ccc(Cl)cc21 |  | inactive |
